# PubChem BioAssay (NCI)
# This is part of a sample that, as a whole, favours compounds with a hit. Of some 79,000 tested, about 15% had one in any assay. A number with no mark means an inactive call. No stated cut-off is given here; in the data, active means growth inhibition above about 70%; inactive means the rest. Where a SMILES comes first, the peptide text is derived from it. The star is where a group is joined. For = O=C*
# Test: NCI Yeast Anticancer Drug Screen. Data for the sgs1 mgt1 strain (AID 161);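 further: 0% = growth of cultures given vehicle only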
# Conditions: S. cerevisiae sgs1 mgt1 strain, at 50.0 µM, hits give high values
# Method in brief: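 Yeast cells carrying a defined DNA-repair defect were exposed to test compounds. Growth inhibition was measured relative to vehicle-treated controls.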
row,SMILES,growth inhibition
1,CCC(C)C=O (stereo not given),-9.2%
2,CCCCCCCCC(=O)OCC(=O)c1ccc(-c2ccccc2)cc1,3.35%
3,CCNc1nnc(N=Nc2ccccc2)s1,13.4%
4,CC(=O)OC(C(=O)Nc1ccc(Br)cc1)c1ccccc1 (stereo not given),-4.75%
5,CCN(CC)CCCn1cnc2ncccc2c1=O,8.8%
6,CCC(C)C1CCCCC1OC(=O)CCl (stereo not given),-16.3%
7,Cc1ccc(S(=O)(=O)CC(=O)CC(=O)C(=O)Nc2ccc(C)cc2C)cc1,-21.1%
8,COC(=O)c1cc2ccc1OCC#CC#CCOc1ccc(cc1C(=O)OC)OCC#CC#CCO2,7.35%
9,O=C(O)c1ccc2c(Cl)ccc3c2c1CC3,9.05%
10,COc1ccc(NC(=O)C2C(=O)N(c3ccc(OC)cc3)C(=O)/C2=N\N)cc1 (stereo not given),-2.9%
11,CCOC(=O)CCC(NC(=O)c1ccc(N(C)C=O)cc1)C(=O)OCC (stereo not given),-0.55%
12,Cc1ccc(CCS(=O)(=O)N=[N+]=[N-])cc1,-8.95%
13,C=CCOc1cc2c(cc1C(C)c1ccc(OC)cc1)OCO2 (stereo not given),5.95%
14,Brc1cccc2ccc3ccccc3c12,29.1%
15,CCNC(=O)Nc1nc2ccccc2s1,1.75%
16,CCN(CC)CCCC(C)NCCCN (stereo not given),-5.4%
17,O=C(OCc1ccccc1CN1CCCC1)c1cccc(Cl)c1,-8.1%
18,COc1ccc2c(c1)CCC1=C2CC2C(=O)C1(C)CCC2(C)OC(C)=O (stereo not given),-1.3%
19,CSCCC(NC(=O)C(Cc1ccccc1)NC=O)C(=O)O (stereo not drawn) (For-Phe-Met-OH; configuration not given here),-10.5%
20,COC(=O)/C(C#N)=C/c1cccnc1,6%

row,SMILES,growth inhibition
1,CCOC(=O)Oc1ccc(Cl)cc1Cl,2.55%
2,COC(=O)c1nc(N)nc(C(=O)OC)c1C(=O)c1c(C)[nH]c2ccccc12,-36.9%
3,CN1C(C(=O)Nc2ccccn2)=C(O)c2ccccc2S1(=O)=O,5.1%
4,OCC(O)C(O)C(O)c1nn(-c2ccc(Cl)cc2)c2nc3cc(Cl)c(Cl)cc3nc12 (stereo not given),-33.9%
5,Cc1ccc(NC(=S)NC(=O)c2ccccc2)cc1,8.7%
6,Cc1cccc(/C=N/NC(=S)NCCc2ccccn2)n1,14.2%
7,CC(=O)NC(CCCCNC(=O)OC(C)(C)C)C(=O)O (stereo not given),-23.2%
8,Nc1nc(Cl)nc(Cl)n1,-33%
9,Cc1ccc2c(c1)nc(N)n[n+]2[O-],-3.4%
10,NC(=S)N/N=C/C=C/c1ccco1,30.6%
11,CC(=O)Nc1c(OC(C)=O)ccc2cc(Br)ccc12,12.4%
12,C/C(=N\NS(=O)(=O)c1ccc(N)cc1)c1ccc(C)cc1C,0.8%
13,COC(=O)/C(C=Nc1ccccc1)=C(/C)O,9%
14,CC(=O)NNc1nc(C)c(C(=O)/C=C/c2ccc(/C=C/C(=O)c3sc(NNC(C)=O)nc3C)cc2)s1,-37.6%
15,C[n+]1cccc(C(=O)c2ccccc2)c1,0.65%
16,S=c1nn[nH]n1-c1cccc2ccccc12,-4.65%
17,CCCCCC(=C/c1ccccc1)/C=N/N1CCN(/N=C/C(=C/c2ccccc2)CCCCC)CC1,22.4%
18,CCCCNCCCNCCCC,0.65%
19,CC(C)(C)C1(C#N)C(=O)N(c2ccc(Cl)cc2)C12c1ccccc1-c1ccccc12 (stereo not given),6.45%
20,CC12NC(=O)NC1(C)NC(=O)N2 (stereo not given),-35.9%

# Test: NCI Yeast Anticancer Drug Screen. Data for the cln2 rad14 strain (AID 165);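 further: 0% = growth equal to vehicle treated cultures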
# Conditions: S. cerevisiae cln2 rad14 strain, at 50.0 µM, hits give high values
# Method in brief: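 Relative to vehicle controls, growth inhibition of compound-treated cln2 rad14 yeast was recorded.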
row,SMILES,growth inhibition
1,CCC(C)C=O (stereo not given),2.2%
2,CCCCCCCCC(=O)OCC(=O)c1ccc(-c2ccccc2)cc1,-7.85%
3,CCNc1nnc(N=Nc2ccccc2)s1,-2%
4,CC(=O)OC(C(=O)Nc1ccc(Br)cc1)c1ccccc1 (stereo not given),-35.5%
5,CCN(CC)CCCn1cnc2ncccc2c1=O,21%
6,CCC(C)C1CCCCC1OC(=O)CCl (stereo not given),0.05%
7,Cc1ccc(S(=O)(=O)CC(=O)CC(=O)C(=O)Nc2ccc(C)cc2C)cc1,2%
8,COC(=O)c1cc2ccc1OCC#CC#CCOc1ccc(cc1C(=O)OC)OCC#CC#CCO2,5.75%
9,O=C(O)c1ccc2c(Cl)ccc3c2c1CC3,-32.5%
10,COc1ccc(NC(=O)C2C(=O)N(c3ccc(OC)cc3)C(=O)/C2=N\N)cc1 (stereo not given),-57.6%
11,CCOC(=O)CCC(NC(=O)c1ccc(N(C)C=O)cc1)C(=O)OCC (stereo not given),-6.8%
12,Cc1ccc(CCS(=O)(=O)N=[N+]=[N-])cc1,-53.8%
13,C=CCOc1cc2c(cc1C(C)c1ccc(OC)cc1)OCO2 (stereo not given),-10.3%
14,Brc1cccc2ccc3ccccc3c12,8.25%
15,CCNC(=O)Nc1nc2ccccc2s1,-90.7%
16,CCN(CC)CCCC(C)NCCCN (stereo not given),-5.4%
17,O=C(OCc1ccccc1CN1CCCC1)c1cccc(Cl)c1,-7.2%
18,COc1ccc2c(c1)CCC1=C2CC2C(=O)C1(C)CCC2(C)OC(C)=O (stereo not given),-40.5%
19,CSCCC(NC(=O)C(Cc1ccccc1)NC=O)C(=O)O (stereo not drawn) (For-Phe-Met-OH; configuration not given here),5.7%
20,COC(=O)/C(C#N)=C/c1cccnc1,-61.1%

row,SMILES,growth inhibition
1,CCOC(=O)Oc1ccc(Cl)cc1Cl,5.2%
2,COC(=O)c1nc(N)nc(C(=O)OC)c1C(=O)c1c(C)[nH]c2ccccc12,-30.1%
3,CN1C(C(=O)Nc2ccccn2)=C(O)c2ccccc2S1(=O)=O,0.9%
4,OCC(O)C(O)C(O)c1nn(-c2ccc(Cl)cc2)c2nc3cc(Cl)c(Cl)cc3nc12 (stereo not given),15.4%
5,Cc1ccc(NC(=S)NC(=O)c2ccccc2)cc1,-55.7%
6,Cc1cccc(/C=N/NC(=S)NCCc2ccccn2)n1,0.8%
7,CC(=O)NC(CCCCNC(=O)OC(C)(C)C)C(=O)O (stereo not given),7.45%
8,Nc1nc(Cl)nc(Cl)n1,3.75%
9,Cc1ccc2c(c1)nc(N)n[n+]2[O-],3.25%
10,NC(=S)N/N=C/C=C/c1ccco1,-41.5%
11,CC(=O)Nc1c(OC(C)=O)ccc2cc(Br)ccc12,-15.2%
12,C/C(=N\NS(=O)(=O)c1ccc(N)cc1)c1ccc(C)cc1C,-5.25%
13,COC(=O)/C(C=Nc1ccccc1)=C(/C)O,-29.2%
14,CC(=O)NNc1nc(C)c(C(=O)/C=C/c2ccc(/C=C/C(=O)c3sc(NNC(C)=O)nc3C)cc2)s1,6.25%
15,C[n+]1cccc(C(=O)c2ccccc2)c1,12.1%
16,S=c1nn[nH]n1-c1cccc2ccccc12,2.6%
17,CCCCCC(=C/c1ccccc1)/C=N/N1CCN(/N=C/C(=C/c2ccccc2)CCCCC)CC1,3.2%
18,CCCCNCCCNCCCC,-0.7%
19,CC(C)(C)C1(C#N)C(=O)N(c2ccc(Cl)cc2)C12c1ccccc1-c1ccccc12 (stereo not given),19.2%
20,CC12NC(=O)NC1(C)NC(=O)N2 (stereo not given),-38.9%
